# Measurements taken from PubChem BioAssay (NCATS).
# Several values for one entry are separate records, joined by “and”; a condition that tells them apart may be missing. Identical values can stand only once. Results filed as inconclusive are left out. A call without a number means that no potency is given here. Activity calls are given as the source filed them. Unless noted, calls follow the shape of the dose curve; as a rule, active = well fitted curve in the direction sought with a large enough effect; inconclusive = small, poorly fitted or top-dose-only effect, or another doubt; inactive = no such curve, though single readings can be large; an effect the other way counts as inactive or inconclusive.
# How the values were obtained:
# [1] = molecular target: Peroxisome proliferator-activated receptor alpha (Homo sapiens) (UniProt Q07869); test: qHTS assay for small molecule agonists of the peroxisome proliferator-activated receptor alpha (PPARalpha) signaling pathway (AID 651778); settings: PathHunter PPARalpha complementation, chemiluminescence, 6 h; max response: stronger effect = higher value
# Method in brief: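 Cells plated at 2,000/well and held overnight at 37 C, 5% CO2, then compound added by pin tool for 6 hr; after PathHunter detection reagent and 60 min at room temperature, chemiluminescence from enzyme complementation was read.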
# [2] = qHTS assay for small molecule agonists of the antioxidant response element (ARE) signaling pathway measured by Nrf2-dependant transcriptional activity (AID 720636; active = well fitted curve in the direction sought with a large enough effect in the repeat runs; an effect the other way counts as inactive or inconclusive;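 also: HepG2 cells with an ARE-driven luciferase reporter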)
# Method in brief: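 HepG2 ARE-luc reporter line, 1% dialyzed FBS; 6 hr attachment at 37 C, compound pinned in, 16 hr at 37 C/5% CO2; ONE-Glo, 30 min RT, luminescence read.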
# [3] = qHTS assay for small molecule agonists of the antioxidant response element (ARE) signaling pathway measured by Nrf2-dependant transcriptional activity - cell viability counter screen (AID 720653; active = well fitted curve in the direction sought with a large enough effect in the repeat runs; an effect the other way counts as inactive or inconclusive); settings: ARE-bla HepG2 viability, CellTiter-Glo ATP luminescence, 16 h; stronger effect = lower value
# Method in brief: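 ARE-bla HepG2 cells (2,000/well) rested 5 hrs at 37C/5% CO2, then exposed to compounds in DMSO for 16 hrs. Viability was read in the same wells as intracellular ATP by luminescence, 30 min at room temperature after reagent addition.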
# [4] = qHTS Assay for Identifying Gametocytocidal Compounds (AID 743244); also: potency is read from the fitted curve at half-maximal effect;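 as to max response: actives lower the fluorescent signal which means gametocytes are killed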; settings: P. falciparum 3D7 stage III-V gametocytes, alamarBlue, 72 h; max response: stronger effect = lower value
# Method in brief: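 In this qHTS viability screen, late-stage 3D7 gametocytes are incubated with compound for 72 h, then with alamarBlue for 24 h; reduced resorufin fluorescence marks killing.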
# [5] = qHTS assay for cell viability of HEK293 cells (AID 743288); settings: ATP luminescence (CellTiter-Glo), 18 h, stronger effect = lower value; also: nearly all actives have a fitted effect of over 50% in size
# Method in brief: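 ATP luminescence (CellTiter-Glo) reports metabolically competent cell number after parental HEK293 cells, 2,000/well, were treated with DMSO-dissolved compounds for 18 h at 37 C; reagent incubation 30 min, room temperature.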
# [6] = qHTS assay for cell viability of the p53RE-bla HCT-116 cell line (AID 743292); also: nearly all actives have a fitted effect of over 55% in size
# Method in brief: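 Luminescent ATP quantitation (CellTiter-Glo) served as the viability read-out; reagent was added after 16 h compound exposure at 37 C and read after 30 min at room temperature. Cells: p53RE-bla HCT-116, 4,000 per well.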
# [7] = qHTS for compounds that reverse cellular toxicity of Amyloid beta (A-beta) peptide in yeast: LOPAC Validation Assay (AID 720559)
# Method in brief: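 OD600 growth readout after 48 hr at 30 C; A-beta-toxic yeast plus pinned compounds in medium. Normalization: DMSO = negative, equimolar FeCl3 + clioquinol = positive.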
# [8] = qHTS for Activators of Parkin Expression: LOPAC Validation Assay (FLuc Reporter) (AID 720573)
# Method in brief: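 FLuc luminescence read-out from a neuronal line expressing a Parkin-promoter-driven coincidence reporter. Cells treated 24 h at 37 C, 5% CO2 with compounds at 7 concentrations; signal increase normalized to DMSO and positive control.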
# [9] = molecular target: T1, Hexokinase-4 (Homo sapiens) + Glucokinase regulatory protein (Homo sapiens) (UniProt P35557+Q14397); test: qHTS assay for inhibitors of recombinant human GCK-GKRP interaction: Diaphorase-coupled assay (AID 743205)
# Method in brief: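 Resorufin fluorescence (525/590 nm), read each minute over 30 min, reports GCK activity coupled via G6PDH and diaphorase. Reaction: 10 nM GST-GCK, 10 nM FLAG-GKRP, 5 mM glucose, 0.4 mM ATP, 0.15 mM NADP+, 0.1 mM resazurin.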
# [10] = molecular target: T1, Hexokinase-4 (Homo sapiens) + Glucokinase regulatory protein (Homo sapiens); test: qHTS assay for inhibitors of recombinant human GCK-GKRP interaction: ADP-Glo assay (AID 743206)
# Method in brief: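 Pin-transferred compounds meet a 15 nM GST-GCK/15 nM FLAG-GKRP/2 uM S6P mix (dispense concentrations). ATP is then added to 0.4 mM final with 5 mM glucose, and the reaction runs 60 min at room temperature. ADP is quantified luminescently.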
# [11] = qHTS profiling for inhibitors of Plasmodium falciparum (3D7) proliferation (AID 743322);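 also: infected erythrocytes exposed to compound for 72 h before lysis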; settings: P. falciparum 3D7 proliferation; at 28.7 µM (top of the series) unless noted
# Method in brief: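 Parasite DNA was quantified by SYBR Green I fluorescence (ex 485, em 535 nm) after overnight lysis in saponin/Triton buffer at room temperature. Cultures at 0.3% parasitemia and 2.5% hematocrit were first exposed to compound for 72 h at 37 C; signals were normalised to artemisinin (0.29 uM) and vehicle wells.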
# [12] = qHTS profiling for inhibitors of Plasmodium falciparum (DD2) proliferation (AID 743323; call rule not given here); settings: lower = more inhibition; at 28.7 µM (top of the series) unless noted
# Method in brief: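 P. falciparum Dd2-infected erythrocytes (0.3% parasitemia, 2.5% hematocrit) exposed 72 h at 37 C, 5% CO2. Lysis with SYBR Green, overnight at room temperature, fluorescence 485/535 nm; normalized to 0.29 uM artemisinin and DMSO.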
# [13] = qHTS profiling for inhibitors of Plasmodium falciparum (HB3) proliferation (AID 743324); settings: Plasmodium falciparum HB3 blood-stage proliferation; at 28.7 µM (top of the series) unless noted
# Method in brief: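 SYBR Green fluorescence (485 ex/535 em) of lysed cultures, incubated overnight at room temperature in the dark, quantifies parasite DNA. Infected erythrocytes at 0.3% parasitemia and 2.5% hematocrit were exposed 72 h; values normalized to DMSO and 0.29 uM artemisinin controls.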
# T1 sequence (P35557 whole entry, looked up): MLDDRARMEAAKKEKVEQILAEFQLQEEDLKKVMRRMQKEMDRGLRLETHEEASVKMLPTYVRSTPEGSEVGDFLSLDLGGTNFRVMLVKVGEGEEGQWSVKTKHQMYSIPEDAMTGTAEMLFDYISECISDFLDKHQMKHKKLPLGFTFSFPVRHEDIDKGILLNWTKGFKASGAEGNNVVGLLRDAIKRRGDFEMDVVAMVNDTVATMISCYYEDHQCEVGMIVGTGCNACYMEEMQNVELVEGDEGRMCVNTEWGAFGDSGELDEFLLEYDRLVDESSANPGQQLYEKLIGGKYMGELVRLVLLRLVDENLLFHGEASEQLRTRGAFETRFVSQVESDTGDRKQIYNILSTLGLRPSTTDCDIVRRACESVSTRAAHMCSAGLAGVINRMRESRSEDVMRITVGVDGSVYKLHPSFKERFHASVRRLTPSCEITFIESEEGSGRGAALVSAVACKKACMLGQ
# T1 sequence (Q14397 whole entry, looked up): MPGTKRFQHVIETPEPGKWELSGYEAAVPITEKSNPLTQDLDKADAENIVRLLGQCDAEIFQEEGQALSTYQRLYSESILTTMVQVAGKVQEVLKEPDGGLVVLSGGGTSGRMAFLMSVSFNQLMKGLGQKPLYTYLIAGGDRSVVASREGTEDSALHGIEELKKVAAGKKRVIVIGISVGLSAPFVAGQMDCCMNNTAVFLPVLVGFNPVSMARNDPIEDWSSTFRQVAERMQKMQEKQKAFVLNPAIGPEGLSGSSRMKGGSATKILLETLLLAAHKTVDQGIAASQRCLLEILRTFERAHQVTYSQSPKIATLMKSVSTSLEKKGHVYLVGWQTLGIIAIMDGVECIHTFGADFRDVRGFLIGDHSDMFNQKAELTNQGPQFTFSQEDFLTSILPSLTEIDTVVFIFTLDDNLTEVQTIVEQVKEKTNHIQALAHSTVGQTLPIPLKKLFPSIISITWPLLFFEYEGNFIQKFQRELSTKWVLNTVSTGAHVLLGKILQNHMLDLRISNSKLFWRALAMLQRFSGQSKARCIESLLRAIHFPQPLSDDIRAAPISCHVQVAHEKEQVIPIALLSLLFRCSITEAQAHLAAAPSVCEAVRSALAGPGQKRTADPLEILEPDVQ
# Peroxisome proliferator-activated receptor alpha (Homo sapiens), sequence (Q07869 whole entry, looked up): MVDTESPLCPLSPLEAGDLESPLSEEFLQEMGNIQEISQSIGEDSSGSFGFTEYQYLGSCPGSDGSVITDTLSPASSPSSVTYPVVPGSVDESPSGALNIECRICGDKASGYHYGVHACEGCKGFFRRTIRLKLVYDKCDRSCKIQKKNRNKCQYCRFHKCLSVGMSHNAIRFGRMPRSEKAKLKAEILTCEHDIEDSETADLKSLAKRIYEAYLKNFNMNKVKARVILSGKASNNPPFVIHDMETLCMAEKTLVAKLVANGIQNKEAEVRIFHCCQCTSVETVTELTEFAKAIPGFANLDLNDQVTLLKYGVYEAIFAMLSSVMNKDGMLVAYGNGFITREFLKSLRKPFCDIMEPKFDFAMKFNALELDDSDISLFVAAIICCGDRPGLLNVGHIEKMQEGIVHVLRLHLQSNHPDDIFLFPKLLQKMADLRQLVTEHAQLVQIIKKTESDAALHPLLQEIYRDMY
smiles,measurement,setting,value
CC(O)(P(=O)(O)O)P(=O)(O)O,max response,[1],0.583% (inactive)
same,Potency,[2],inactive
same,max response,[3],-6.37% (inactive)
same,max response,[4],-10.1% (inactive)
same,max response,[5],-5.92% (inactive)
same,outcome,[6],inactive
CCCCC(=O)O[C@]1(C(=O)CO)CC[C@H]2[C@@H]3CCC4=CC(=O)CC[C@]4(C)[C@H]3[C@@H](O)C[C@@]21C,max response,[4],5.31% (inactive)
CCOC(=O)/C=C(C)/C=C/C=C(C)/C=C/c1c(C)cc(OC)c(C)c1C,max response,[4],14.1% (inactive)
CC1(C)CCC(NC(=O)[C@@H](N)CCC(=O)O)CC1,outcome,[7],inactive
same,outcome,[8],inactive
same,outcome,[9],inactive
same,outcome,[10],inactive
same,max response,[4],-7.5% (inactive) and 17.9% (inactive)
CCC(=O)c1c(O)cc(O)cc1O,max response,[4],19% (inactive)
COC(=O)CCc1ccc(OCC(O)CNC(C)C)cc1 (stereo not given),max response,[4],1.13% (inactive)
COc1cc(NS(C)(=O)=O)ccc1Nc1c2ccccc2nc2ccccc12,outcome,[7],inactive
same,outcome,[8],inactive
same,outcome,[9],inactive
same,outcome,[10],inactive
same,Potency,[4],6.31 µM (active)
CC(C)COC(=O)OCN1C(=O)CN(CCN2CC(=O)N(COC(=O)OCC(C)C)C(=O)C2)CC1=O,outcome,[7],inactive
same,outcome,[8],inactive
same,outcome,[9],inactive
same,outcome,[10],inactive
same,max response,[4],5.95% (inactive) and 28.2% (inactive)
c1ccc(OCc2ccc(CCCN3CCOCC3)cc2)cc1,max response,[4],-2.94% (inactive)
CC[C@H](C)C(=O)O[C@H]1CCC=C2C=C[C@H](C)[C@H](CC[C@@H]3C[C@@H](O)CC(=O)O3)[C@H]21,outcome,[7],inactive
same,outcome,[9],inactive
same,outcome,[10],inactive
same,max response,[4],15.8% (inactive) and 37.7% (inactive)
O=C(OCCOCCO)c1ccccc1Nc1cccc(C(F)(F)F)c1,max response,[4],12.2% (inactive)
C1CCc2nnnn2CC1,outcome,[7],inactive
same,outcome,[8],inactive
same,outcome,[9],inactive
same,outcome,[10],inactive
same,max response,[4],-4.71% (inactive)
C[C@]12C=CC(=O)C=C1[C@@H](F)C[C@@H]1[C@@H]2[C@@H](O)C[C@@]2(C)[C@H]1CC[C@]2(O)C(=O)CO,max response,[4],-0.315% (inactive) and -15.3% (inactive)
O=C(O)CNC(=O)c1ccccc1,max response,[4],1.04% (inactive)
Cc1nc2n(c(=O)c1CCN1CCC(c3noc4cc(F)ccc34)CC1)CCC[C@H]2O,max response,[4],-12.7% (inactive)
CCCCCC=CCC=CCCCCCCCC(=O)OCC,max response,[4],0.796% (inactive)
Oc1ccc(Cl)c2cccnc12,Potency,[4],7.94 µM (active)
CC1(C)OC[C@@H](COC(=O)CCc2ccc(OC[C@@H](O)CNCCNC(=O)N3CCOCC3)cc2)O1,max response,[4],-9.37% (inactive) and -4.75% (inactive)
Nc1nc2ncc(CNc3ccc(C(=O)N[C@@H](CCC(=O)O)C(=O)O)cc3)nc2c(=O)[nH]1,max response,[4],17.9% (inactive)
CCCn1c(=O)[nH]c(=O)c2[nH]cnc21,outcome,[9],inactive
same,outcome,[10],inactive
same,max response,[4],20.2% (inactive) and 5.21% (inactive)
Cc1cc(O)c(C(C)C)cc1Cl,max response,[4],-3.92% (inactive)
CN=C(NC#N)Nc1ccc(C2=NNC(=O)CC2C)cc1 (stereo not given),max response,[4],-3.79% (inactive)
CC(CCc1ccccc1)NCC(O)c1ccc(O)c(C(N)=O)c1 (stereo not given),outcome,[7],inactive
same,outcome,[8],inactive
same,outcome,[9],inactive
same,outcome,[10],inactive
same,max response,[4],16.8% (inactive)
COc1cc(/C=C/C(=O)O[C@H]2CC[C@]34C[C@]35CC[C@]3(C)[C@@H]([C@H](C)CCC=C(C)C)CC[C@@]3(C)[C@@H]5CC[C@H]4C2(C)C)ccc1O,max response,[4],-6.26% (inactive) and 0.13% (inactive)
O=C1CCC(c2ccc(-n3ccnc3)cc2)=NN1,outcome,[7],inactive
same,outcome,[8],inactive
same,outcome,[9],inactive
same,outcome,[10],inactive
same,max response,[4],-0.884% (inactive) and -6.59% (inactive)
CNCCC(Oc1ccccc1C)c1ccccc1 (stereo not given),outcome,[7],inactive
same,outcome,[8],inactive
same,outcome,[9],inactive
same,outcome,[10],inactive
same,max response,[4],9.68% (inactive)
N[C@@H](Cc1cnc[nH]1)C(=O)O,outcome,[7],inactive
same,outcome,[8],inactive
same,outcome,[9],inactive
same,outcome,[10],inactive
same,max response,[4],4.12% (inactive) and 12.1% (inactive)
N[C@H](CO)C(=O)O,outcome,[7],inactive
same,outcome,[8],inactive
same,outcome,[9],inactive
same,outcome,[10],inactive
same,max response,[4],0.963% (inactive) and 16.2% (inactive)
CN(C)CCCOc1nn(Cc2ccccc2)c2ccccc12,max response,[4],10.4% (inactive)
CN1C2CCC1CC(OC(=O)c1c[nH]c3ccccc13)C2 (stereo not given),outcome,[7],inactive
same,outcome,[8],inactive
same,outcome,[9],inactive
same,outcome,[10],inactive
same,max response,[4],9.76% (inactive)
Nc1cc(Cl)c(NC2=NCCN2)c(Cl)c1,outcome,[7],inactive
same,outcome,[8],inactive
same,outcome,[9],inactive
same,outcome,[10],inactive
same,max response,[4],-0.108% (inactive) and 36.5% (inactive)
CCOC(=O)[C@H](CCc1ccccc1)N[C@@H](C)C(=O)N1Cc2ccccc2C[C@H]1C(=O)O,max response,[4],4.65% (inactive)
CC(=O)Oc1ccc(C(=C2CCCCC2)c2ccc(OC(C)=O)cc2)cc1,max response,[4],9.87% (inactive)
CCC(NC(C)C)C(O)c1ccc(O)c(O)c1 (stereo not given),outcome,[7],inactive
same,outcome,[8],inactive
same,outcome,[9],inactive
same,outcome,[10],inactive
same,max response,[4],-4.31% (inactive)
CN(C/C=C/c1ccccc1)Cc1cccc2ccccc12,max response,[4],6.22% (inactive)
CC(=O)O[C@H]1C[C@@H]2CC[C@@H]3[C@H](CC[C@@]4(C)[C@H]3C[C@H]([N+]3(C)CCCCC3)[C@@H]4OC(C)=O)[C@@]2(C)C[C@@H]1[N+]1(C)CCCCC1,outcome,[7],inactive
same,outcome,[8],inactive
same,outcome,[9],inactive
same,outcome,[10],inactive
same,max response,[4],-9.72% (inactive) and 10.5% (inactive)
CCN(CC)C(=O)N1CCN(C)CC1,max response,[4],0.149% (inactive)
C[N+]1(CCCCC[N+]2(C)CCCC2)CCCC1,outcome,[7],inactive
same,outcome,[8],inactive
same,outcome,[9],inactive
same,outcome,[10],inactive
same,max response,[4],12.3% (inactive) and 19.3% (inactive)
CN1CCN(CCCN2c3ccccc3Sc3ccc(S(=O)(=O)N(C)C)cc32)CC1,remaining parasite growth % (stronger effect = lower value),[11],1.46% [at 9.63 µM]
same,"activity, percent of control",[12],2.48% [at 9.63 µM]
same,"remaining proliferation (% of control), lower = more inhibition",[13],1.27% [at 9.63 µM]
COc1cccc(CCc2ccccc2OCC(CN(C)C)OC(=O)CCC(=O)O)c1 (stereo not given),remaining parasite growth % (stronger effect = lower value),[11],1.08%
same,"activity, percent of control",[12],1.06%
same,"remaining proliferation (% of control), lower = more inhibition",[13],1.2%
